LYPLA2 counter: blocks human lysophospholipase 2, a PME1 counter-screen; recombinant LYPLA2, FP-Rh probe fluorescence polarization; inhibition, % at 5.9 µM; 320,000 tested, 0.38% active; AID 2177;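 active = inhibition above the screen-wide mean plus 3 SD, limit set per campaign, cut at about 26% in these data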;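 note: 0% = LYPLA2 with DMSO and 100% = wells lacking LYPLA2 enzyme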
LYPLA1 inh: counter-screen for PME1 inhibitors: inhibitors of human LYPLA1 | recombinant LYPLA1, FP-Rh probe fluorescence polarization | inhibition, % at 5.9 µM | 320,000 tested, 0.16% active | AID 2174;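 active = inhibition above the mean of all tested compounds plus 3 SD, set per campaign, cut at about 14% in these data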;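 note: inhibitors block serine hydrolase probe labeling of LYPLA1 so polarization falls; 0% = enzyme with DMSO and 100% = wells lacking LYPLA1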
EBNA-1 inhibitor: blocks EBNA-1 binding to DNA | EBNA-1 DNA binding, fluorescence polarization | inhibition, % at 14.8 µM | 300,000 tested, 0.34% active | AID 1950; in the data active = inhibition above about 28%
ZTA counter: ZTA (EBV) inhibition in EBNA-1 counter-screen; P03206; inhibition, % at 11 µM; 320,000 tested, 0.15% active; ZTA-DNA binding, fluorescence polarization; in the data active = inhibition above about 33%
PAD4 FP inh: inhibitors of human PAD4. inhibition, % at 6.36 µM. recombinant PAD4, RCA probe fluorescence polarization. Q9UM07. 330,000 tested, 0.41% active;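 active = percent inhibition above a cutoff equal to the mean of all tested compounds plus 3 SD, cut at about 15% in these data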;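 note: 0% = PAD4 with RCA probe and DMSO and 100% = probe without PAD4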
Target sequence (Q9UM07 whole entry, looked up): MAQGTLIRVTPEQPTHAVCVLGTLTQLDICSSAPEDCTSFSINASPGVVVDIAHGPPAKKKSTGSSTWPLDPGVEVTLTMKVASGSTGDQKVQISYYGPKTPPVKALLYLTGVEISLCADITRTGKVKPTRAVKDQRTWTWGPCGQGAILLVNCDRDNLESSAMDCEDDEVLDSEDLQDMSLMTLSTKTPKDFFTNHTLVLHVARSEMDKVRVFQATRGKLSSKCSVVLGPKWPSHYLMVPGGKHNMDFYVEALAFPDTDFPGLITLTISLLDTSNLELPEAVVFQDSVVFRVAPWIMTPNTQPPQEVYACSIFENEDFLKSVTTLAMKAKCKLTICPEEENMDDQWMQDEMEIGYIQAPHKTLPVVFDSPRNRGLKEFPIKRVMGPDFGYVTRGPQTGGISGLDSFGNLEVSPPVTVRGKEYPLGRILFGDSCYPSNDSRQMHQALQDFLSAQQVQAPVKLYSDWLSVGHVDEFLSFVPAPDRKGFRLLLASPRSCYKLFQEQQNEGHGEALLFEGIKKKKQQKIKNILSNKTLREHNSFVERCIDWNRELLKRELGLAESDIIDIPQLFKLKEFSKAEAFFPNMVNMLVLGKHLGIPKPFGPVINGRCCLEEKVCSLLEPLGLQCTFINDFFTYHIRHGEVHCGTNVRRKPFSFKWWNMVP
GSTO1 inh: GSTO1 inhibition, counter-screen for RBBP9 inhibitors; P78417; recombinant GSTO1, activity-based probe fluorescence polarization; inhibition, % at 5.96 µM; 300,000 tested, 1.1% active; AID 1974;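 active = inhibition above the campaign mean inhibition plus 3 SD, cut at about 35% in these data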;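 note: 0% = GSTO1-1 with DMSO and 100% = wells lacking GSTO1-1 enzyme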
GSTO1 inh conf: GSTO1 (human) inhibition, confirmation; shares compounds with GSTO1 inh; inhibition, % at 5.96 µM; AID 2176; 2,400 tested, 54% active; recombinant GSTO1, probe fluorescence polarization;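 active = inhibition above the primary screen's cutoff, its mean inhibition plus 3 SD, cut at about 35% in these data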;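 note: loss of polarization as inhibitors block binding of rhodamine sulfonate ester activity probe; 0% = GSTO1 with DMSO and 100% = wells lacking GSTO1 enzyme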
LYPLA1 confirm: counter-screen for PME1 inhibitors: confirmation of human LYPLA1 inhibitors; shares compounds with LYPLA1 inh; recombinant LYPLA1, FP-Rh probe fluorescence polarization; inhibition, % at 5.9 µM; 480 tested, 69% active;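 active = mean inhibition across replicates above the hit cutoff set in the primary screen, cut at about 15% in these data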;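 note: loss of FP-Rh probe labeling of LYPLA1 seen as lower polarization; 0% = LYPLA1 with DMSO and 100% = wells lacking LYPLA1 enzyme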
LYPLA2 confirm: counter-screen for PME1 inhibitors: confirmation of human LYPLA2 inhibitors. shares compounds with LYPLA2 counter. recombinant LYPLA2, FP-Rh probe fluorescence polarization. inhibition, % at 5.9 µM. 1,100 tested, 72% active. AID 2232;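 active = mean inhibition across replicates above the hit cutoff set in the primary screen, cut at about 26% in these data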;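 note: blocked labeling of the enzyme by serine hydrolase FP-Rh probe lowers polarization; 0% = enzyme with DMSO and 100% = wells lacking LYPLA2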
PAD4 FP conf: PAD4 (human) inhibition, confirmed | shares compounds with PAD4 FP inh | recombinant PAD4, RCA probe fluorescence polarization | inhibition, % at 6.36 µM | 1,200 tested, 28% active | AID 488796;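 active = mean inhibition across replicates above the hit cutoff set by the earlier primary screen, cut at about 15% in these data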;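 note: inhibitors block active-site labeling by the probe so polarization falls; 0% = PAD4 with probe and DMSO and 100% = probe without PAD4 enzyme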
The depositor's hits bear a star; . = no result given. Sampled rows, rich in hits. Any-hit rate of the full collection: about 1.7%.

SMILES	LYPLA2 counter	LYPLA1 inh	EBNA-1 inhibitor	ZTA counter	PAD4 FP inh	GSTO1 inh	GSTO1 inh conf	PAD4 FP conf	others
CC(=O)N(C1=C(Cl)C(=O)c2ccccc2C1=O)C1CCCCC1	3	1	-6	-2	17*	56*	73*	12
Cc1cc(C(C)(C)C)cc(C)c1S(=O)(=O)N1CCN(C(=O)c2cc([N+](=O)[O-])c[nH]c2=O)CC1	1	-1	-6	8	-4	3	.	.
COc1ccc(NC(=O)Nc2ccccc2OC)cc1	-1	-2	-6	-2	7	2	.	.
O=c1[nH]c(Nc2ccccc2Cl)cc2ccccc12	3	-1	2	8	28*	40*	32	9
COc1cc(NC(=O)c2cc3ccccc3cc2OC)ccc1NC(=O)c1cccs1	-8	-10	4	-2	-8	0	.	.
CC(=O)N(Cc1cc(=O)[nH]c2ccccc12)c1ccccc1	-2	-1	-3	11	6	-2	.	.
O=C(N/N=C/c1cccc(Cl)c1)C1CCCC1	4	3	-2	-5	-3	-1	.	.
COC(=O)/C(=C/Nc1ccc(O)cc1)[N+](=O)[O-]	10	10	5	8	68*	75*	6	2
COc1cccc(/C=N/n2c(COc3ccccc3)n[nH]c2=S)c1	6	1	15	-15	1	5	.	.
CCCCOCCCNS(=O)(=O)c1ccccc1	9	3	-5	-6	1	5	.	.
COCCN(CCOC)C(=O)CSc1ccc(S(=O)(=O)N2CCN(C)CC2)cn1	1	-2	.	3	-1	.	.	.
COc1cc(Br)c(C(=O)c2nccc3cc(OC)c(OC)cc23)cc1OC	57*	44*	2	30	73*	94*	90*	59*	LYPLA1 confirm=16*;LYPLA2 confirm=85*
Cc1ccc(NCN2C(=O)C3C4C=CC(C4)C3C2=O)cc1 (stereo not drawn)	0	1	8	-4	0	3	.	.
C/C(=C\C(=O)c1cccnc1)Nc1ccc(O)cc1	9	2	1	2	98*	38*	3	6
Cc1ccc(-c2cc(-c3ccco3)c3c(N)c(C(=O)NN)oc3n2)cc1	5	-4	1	-13	4	29	.	.
COc1cccc(C(c2c(C)[nH]n(-c3ccccc3)c2=O)c2c(C)[nH]n(-c3ccccc3)c2=O)c1OC	3	1	2	2	72*	64*	31	3
CC1CCN(C(=O)CSc2ccc(-c3cccnc3)nn2)CC1	-6	0	9	7	-3	-2	.	.
CC(NCc1ccc(S(N)(=O)=O)cc1)C(=O)N1c2ccccc2CC1C (stereo not drawn)	0	6	1	10	-2	-5	.	.
Oc1c(Br)cc(C=Nc2ccc3nc(-c4ccccc4)[nH]c3c2)c(O)c1Br	-21	-23	2	-6	37*	53*	42*	10
COc1ccccc1N1CCN(C(=O)CCc2nnc3ccc(N4CCOCC4)nn23)CC1	-2	-2	0	-5	0	-24	.	.
Cc1ccc(C2C(C#N)=C(N)Oc3n[nH]c(-c4cccs4)c32)cc1 (stereo not drawn)	3	0	9	-6	41*	40*	8	-12
Cc1ccc(CN2CC(C(=O)N3CCN(c4ccccc4O)CC3)CC2=O)cc1 (stereo not drawn)	-1	1	-5	4	0	5	.	.
Nc1cc2nc3ccccc3oc-2cc1=O	9	0	3	-4	28*	68*	50*	-1
Cn1[nH]c(CSc2ccc(Cl)cc2)cc1=O	2	-2	-9	-28	38*	59*	14	6
CC(C)CC(NC(=O)OC(C)(C)C)C(=O)O (stereo not drawn)	-2	-2	-13	6	-6	-6	.	.
SMILES	LYPLA2 counter	LYPLA1 inh	EBNA-1 inhibitor	ZTA counter	PAD4 FP inh	GSTO1 inh	GSTO1 inh conf	PAD4 FP conf	others
CC1=NN(c2ccccc2)C(=O)/C1=C/c1cccc(C)c1	2	-5	2	-17	56*	59*	12	1
Cc1cnc(NC(=O)c2c(Cl)cnn2C)s1	2	-2	9	2	-4	-3	.	.
O=C(NC1=C(NC2CCS(=O)(=O)C2)C(=O)c2ccccc2C1=O)c1ccccc1 (stereo not drawn)	4	2	-7	-5	26*	81*	71*	22*
CC1CCN(CCCNC(=O)c2ccc3c(=O)n(CCc4ccccc4)c(=O)[nH]c3c2)CC1	-5	-5	0	7	-4	-7	.	.
COc1ccc2ccc3c(c2c1)N=C[C@]1(O3)N(C)c2ccccc2C1(C)C	-9	-6	13	15	53*	86*	4	6
CCCCCOC(=O)c1c(N)n(CCOC)c2nc3ccccc3nc12	5	0	4	-3	26*	65*	18	-10
CCc1nnc(NC(=O)CSc2nc3c(cc2C#N)CCC3)s1	0	3	4	-1	-1	5	.	.
CCOC(=O)CC(NC(=O)Cc1ccccc1)c1ccccc1Cl (stereo not drawn)	0	4	4	-19	-1	14	.	.
CC(=O)c1c2c3c(c(Br)ccc3n(C)c1=O)C(=O)c1ccccc1-2	3	3	-2	0	20*	48*	28	8
CCOC(=O)c1c(NC(=O)c2ccco2)n(C2CCCCC2)c2nc3ccccc3nc12	-4	0	1	15	15*	62*	86*	25*
O=C1C(SCCO)=C(SCCO)C(=O)c2ccccc21	31*	3	-5	-9	68*	87*	84*	39*	LYPLA2 confirm=55*
O=C(NN=c1c(=O)c2ccccc2c1=O)c1ccccc1	-1	0	3	-3	44*	77*	72*	45*
COc1cc(/C=C2/C(=O)N(c3cccc(Br)c3)N=C2C)cc(OC)c1O	-10	-5	5	-2	27*	42*	6	1
Cn1nc([N+](=O)[O-])c(C(C#N)c2nc3ccccc3n2C)c(Cl)c1=O (stereo not drawn)	6	11	-3	-2	26*	63*	31	17*
